The values below come from PubChem BioAssay.

The source made the active and inactive calls.

Assay [1] in a line: binders of probe aFSTL3 on microarray, primary screen, stem cell growth factor project, biochemical, small-molecule microarray, fluorescence 635/667 (AID 1064).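 Also: measures binding of the biotinylated anti-FSTL3 antibody to printed compounds.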 As to conditions: higher = more signal.
Assay [2] is described as follows: binders from COS7 lysate, DM2A8 probe, primary screen, torsin A project, cell lysate, small-molecule microarray, fluorescence 635/667 (AID 1065). As to conditions: higher = more signal, COS7 lysate expressing mutant human TOR1A.
Assay [3] can be described thus: binders of probe aFGF2 on microarray, primary screen, stem cell growth factor project, biochemical, small-molecule microarray, fluorescence 635/667 (AID 1067).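 Also: measures binding of biotinylated aFGF2 protein to printed compounds on slides; z-score merges feature fluorescence and signal-to-noise across triplicate slides.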 To be noted: higher = more signal.
Assay [4] is described as follows: binders of probe aFGF10 on microarray, primary screen, stem cell growth factor project, biochemical, small-molecule microarray, fluorescence 635/667 (AID 1071).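 Also: score merges 667 nm spot intensity and signal to noise from triplicate slides.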 To be noted: higher = more signal.
Assay [5] addresses Neurogenic locus notch homolog protein 2 (Homo sapiens) (UniProt Q04721). Briefly: Notch2 binders on small-molecule microarrays, primary screen, biochemical, small-molecule microarray, 635 nm fluorescence, stem cell growth factors (AID 1073). As to conditions: Notch2 binding, higher = more signal.
In assay [6] the target is Pro-neuregulin-1, membrane-bound isoform (Homo sapiens) (UniProt Q02297). Description: NRG1 binders on small-molecule microarrays, primary screen, psychiatric disease protein project, biochemical, small-molecule microarray, fluorescence 635/667 (AID 1075).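 Also: score combines 667 nm spot fluorescence with signal to noise.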 To be noted: NRG1 binding, 635 nm fluorescence, higher = more signal.
Pro-neuregulin-1, membrane-bound isoform (Homo sapiens), sequence (Q02297 whole entry, looked up, the tested form may be a part, canonical isoform): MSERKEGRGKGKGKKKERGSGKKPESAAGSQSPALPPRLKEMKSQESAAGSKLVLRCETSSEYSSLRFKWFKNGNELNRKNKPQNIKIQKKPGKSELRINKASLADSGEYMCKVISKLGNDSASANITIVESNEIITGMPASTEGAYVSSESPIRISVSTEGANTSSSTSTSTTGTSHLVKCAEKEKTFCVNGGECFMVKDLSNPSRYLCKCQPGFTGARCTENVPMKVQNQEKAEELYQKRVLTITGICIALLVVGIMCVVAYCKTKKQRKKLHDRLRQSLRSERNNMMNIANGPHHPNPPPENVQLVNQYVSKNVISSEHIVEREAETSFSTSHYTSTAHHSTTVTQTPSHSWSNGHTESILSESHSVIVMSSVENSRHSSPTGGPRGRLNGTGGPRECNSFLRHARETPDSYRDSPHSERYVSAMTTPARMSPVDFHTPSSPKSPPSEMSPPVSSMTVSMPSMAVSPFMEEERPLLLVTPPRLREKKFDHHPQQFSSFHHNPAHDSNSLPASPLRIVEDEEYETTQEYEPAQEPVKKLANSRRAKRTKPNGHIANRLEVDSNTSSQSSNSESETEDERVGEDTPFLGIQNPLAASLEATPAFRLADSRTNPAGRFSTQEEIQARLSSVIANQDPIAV
For assay [7], the system named is Neuregulin-1 EGF-like domain. Briefly: binders of neuregulin-1 EGF-like domain, primary screen, biochemical, small-molecule microarray, 635 nm fluorescence (AID 1081).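 Also: binding of the protein to compounds printed on small-molecule microarray slides.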 To be noted: small-molecule microarray binding, higher = more signal.
A short description of assay [8]: FRG1 promoter luciferase signal modulators, primary screen, FRG1 inhibition for FSHD, cell-based, C2C12 myotubes, firefly/Renilla luciferase, luminescence (AID 1084). To be noted: higher = more signal, called active from +8 up or from −8 down.
A short description of assay [9]: binders of probe aFST on microarray, primary screen, stem cell growth factor project, biochemical, small-molecule microarray, fluorescence 635/667 (AID 1086).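 Also: score merges 667 nm fluorescence with signal-to-noise of each printed compound spot.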 As to conditions: higher = more signal.
The nature of assay [10]: binders of probe aHhip on microarray, primary screen, stem cell growth factor project, biochemical, small-molecule microarray, fluorescence 635/667 (AID 1087).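 Also: score merges spot fluorescence at 667nm with spot signal to noise ratio.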 As to conditions: higher = more signal.
The test system of assay [11] is PRMT1 (protein arginine N-methyltransferase 1). Description: PRMT1 binders on small-molecule microarrays, primary screen, biochemical, small-molecule microarray, 635 nm fluorescence (AID 1088).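 Also: binding of Prmt1 protein to compounds spotted on small-molecule microarray slides.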 As to conditions: small-molecule microarray binding, higher = more signal.
Assay [12] can be described thus: yeast growth modulation, basal conditions, primary screen, YJM789 clinical isolate, OD600, 24 h (AID 1089).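 Also: growth of clinical yeast isolate S. cerevisiae YJM 789 seeded 1000 cells per well; test concentration not given here.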 As to conditions: S. cerevisiae YJM789 growth, higher = more signal, called active from +8 up or from −8 down.
Assay [13] is described as follows: fission yeast growth modulation, primary screen, strain 972, OD600, 24 h, no modulator (AID 1090).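 Also: basal condition with compound alone and no growth modifier present; test concentration not given here.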 To be noted: S. pombe 972 growth, higher = more signal, called active from +8 up or from −8 down.
Assay [14] is described as follows: S. cerevisiae growth modulation with rapamycin, primary screen, strain BY4716, OD600, 96 h (AID 1091). Also: test concentration not given here. To be noted: higher = more signal, called active from +8 up or from −8 down.
For assay [15], the target named is Torsin-1A-interacting protein 2 (Homo sapiens) (UniProt Q8NFQ8). Briefly: LULL1 binders on small-molecule microarray, primary screen, cell lysate, human LULL1 lysate, 635/667 nm fluorescence (AID 1092).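 Also: score merges per-feature 667 nm fluorescence with signal-to-noise.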 As to conditions: hLULL1 lysate binding, 635 nm fluorescence, higher = more signal.
Torsin-1A-interacting protein 2 (Homo sapiens), sequence (Q8NFQ8 whole entry, looked up): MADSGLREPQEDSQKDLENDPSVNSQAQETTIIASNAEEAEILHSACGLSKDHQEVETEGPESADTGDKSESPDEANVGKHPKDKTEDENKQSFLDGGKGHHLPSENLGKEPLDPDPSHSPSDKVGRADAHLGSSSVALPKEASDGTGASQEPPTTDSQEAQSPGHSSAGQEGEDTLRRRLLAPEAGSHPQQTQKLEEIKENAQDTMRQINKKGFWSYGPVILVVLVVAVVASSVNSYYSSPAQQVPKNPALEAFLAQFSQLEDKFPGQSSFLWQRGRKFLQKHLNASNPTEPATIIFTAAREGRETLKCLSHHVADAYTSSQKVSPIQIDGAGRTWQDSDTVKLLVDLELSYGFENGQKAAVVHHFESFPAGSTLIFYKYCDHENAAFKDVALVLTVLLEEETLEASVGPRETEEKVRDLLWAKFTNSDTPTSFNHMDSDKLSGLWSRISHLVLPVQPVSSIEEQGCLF
A short description of assay [16]: E. coli growth modulation, two-sided OD650, primary screen, E. coli filamentation project, strain DRC41, 24 h (AID 1093).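 Also: MC1000 strain lacking acrAB efflux and sulA so SOS filamentation is blocked; test concentration not given here.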 As to conditions: OD650, 24 h, higher = more signal, called active from +8 up or from −8 down.
Assay [17] is described as follows: small-molecule microarray binders of probe aLefty2, primary screen, biochemical, biotinylated probe, 635/667 nm fluorescence (AID 1094).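 Also: score merges spot fluorescence near 667 nm with spot signal-to-noise ratio.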 To be noted: higher = more signal.
Assay [18] deals with Noggin (protein binding on small-molecule microarray). Description: Noggin binders on small-molecule microarray, primary screen, biochemical, 635/667 nm fluorescence (AID 1095).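 Also: score merges 667 nm feature fluorescence with signal to noise over triplicate slides.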 To be noted: 635 nm fluorescence, higher = more signal.
In assay [19] the target is Neurogenic locus notch homolog protein 3 (Homo sapiens) (UniProt Q9UM47). Briefly: NOTCH3 binders on small-molecule microarray, primary screen, biochemical, 635/667 nm fluorescence (AID 1096). As to conditions: NOTCH3 binding, 635 nm fluorescence, higher = more signal.
Neurogenic locus notch homolog protein 3 (Homo sapiens), sequence (Q9UM47 whole entry, looked up): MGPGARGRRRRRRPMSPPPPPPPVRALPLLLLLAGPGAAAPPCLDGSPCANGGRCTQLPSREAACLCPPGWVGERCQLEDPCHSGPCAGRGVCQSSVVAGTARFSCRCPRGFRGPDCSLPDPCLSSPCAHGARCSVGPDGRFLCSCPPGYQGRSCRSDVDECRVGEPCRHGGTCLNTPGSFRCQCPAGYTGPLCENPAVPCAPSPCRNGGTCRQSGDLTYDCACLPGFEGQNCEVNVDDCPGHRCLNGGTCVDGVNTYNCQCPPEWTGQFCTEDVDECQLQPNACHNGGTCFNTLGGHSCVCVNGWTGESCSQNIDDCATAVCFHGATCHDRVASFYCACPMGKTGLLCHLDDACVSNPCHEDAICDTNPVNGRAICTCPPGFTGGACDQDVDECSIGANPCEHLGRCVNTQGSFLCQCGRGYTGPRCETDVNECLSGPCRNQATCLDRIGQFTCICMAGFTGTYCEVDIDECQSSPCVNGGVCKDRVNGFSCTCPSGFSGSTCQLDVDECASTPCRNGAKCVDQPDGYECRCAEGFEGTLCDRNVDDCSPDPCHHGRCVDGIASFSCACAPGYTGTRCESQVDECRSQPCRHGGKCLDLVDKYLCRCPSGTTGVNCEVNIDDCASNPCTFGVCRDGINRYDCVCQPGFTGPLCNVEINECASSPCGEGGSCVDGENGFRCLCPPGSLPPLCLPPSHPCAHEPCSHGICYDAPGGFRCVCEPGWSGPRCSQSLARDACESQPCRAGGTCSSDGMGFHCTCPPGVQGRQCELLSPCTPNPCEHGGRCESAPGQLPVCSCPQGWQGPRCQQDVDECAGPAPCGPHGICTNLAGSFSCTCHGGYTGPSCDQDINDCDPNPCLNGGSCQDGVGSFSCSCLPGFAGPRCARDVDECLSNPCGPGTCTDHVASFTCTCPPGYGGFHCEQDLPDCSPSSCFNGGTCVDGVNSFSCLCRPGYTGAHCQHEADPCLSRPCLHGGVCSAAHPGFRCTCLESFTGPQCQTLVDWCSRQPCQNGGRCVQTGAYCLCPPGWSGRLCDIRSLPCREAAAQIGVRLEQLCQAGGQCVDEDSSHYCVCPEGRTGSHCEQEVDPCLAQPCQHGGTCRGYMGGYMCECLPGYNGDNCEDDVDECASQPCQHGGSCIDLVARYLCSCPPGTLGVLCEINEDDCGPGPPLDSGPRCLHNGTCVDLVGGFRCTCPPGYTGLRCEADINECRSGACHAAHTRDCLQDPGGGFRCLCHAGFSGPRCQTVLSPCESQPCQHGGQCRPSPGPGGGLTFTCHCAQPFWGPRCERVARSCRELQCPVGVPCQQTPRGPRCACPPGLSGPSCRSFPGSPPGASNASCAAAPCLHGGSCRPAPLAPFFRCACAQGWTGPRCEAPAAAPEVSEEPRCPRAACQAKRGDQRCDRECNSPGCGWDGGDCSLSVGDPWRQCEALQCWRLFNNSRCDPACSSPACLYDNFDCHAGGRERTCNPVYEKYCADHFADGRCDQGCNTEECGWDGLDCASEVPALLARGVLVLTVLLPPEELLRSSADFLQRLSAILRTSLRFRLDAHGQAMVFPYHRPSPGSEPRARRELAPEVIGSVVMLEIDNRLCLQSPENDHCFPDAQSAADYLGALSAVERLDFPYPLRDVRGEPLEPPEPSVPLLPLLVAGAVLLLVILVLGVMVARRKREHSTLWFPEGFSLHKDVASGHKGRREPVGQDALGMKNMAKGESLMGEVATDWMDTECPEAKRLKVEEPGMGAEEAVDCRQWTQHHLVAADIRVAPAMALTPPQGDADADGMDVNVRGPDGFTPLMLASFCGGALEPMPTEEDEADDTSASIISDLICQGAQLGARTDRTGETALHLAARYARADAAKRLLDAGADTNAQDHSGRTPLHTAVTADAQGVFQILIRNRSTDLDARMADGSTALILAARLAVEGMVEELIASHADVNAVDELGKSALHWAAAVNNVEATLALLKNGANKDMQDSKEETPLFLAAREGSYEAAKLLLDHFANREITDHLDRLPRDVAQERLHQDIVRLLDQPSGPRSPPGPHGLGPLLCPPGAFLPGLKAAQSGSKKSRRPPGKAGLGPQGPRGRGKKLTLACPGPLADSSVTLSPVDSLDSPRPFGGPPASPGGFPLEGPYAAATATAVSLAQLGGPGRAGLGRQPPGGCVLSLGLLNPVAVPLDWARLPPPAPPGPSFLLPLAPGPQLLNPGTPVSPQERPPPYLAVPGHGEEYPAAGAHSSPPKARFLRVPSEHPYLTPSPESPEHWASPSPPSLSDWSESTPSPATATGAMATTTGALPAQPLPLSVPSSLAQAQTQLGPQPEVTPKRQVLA
A short description of assay [20]: small-molecule microarray binders of probe aEGFR, primary screen, biochemical, biotinylated probe, 635/667 nm fluorescence (AID 1097).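 Also: probe is a biotinylated anti-EGFR antibody binding compounds printed on slides; score combines fluorescence near 667 nm and signal to noise of each spot.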 As to conditions: higher = more signal.

As for `COc1ccc([Si](C)(C)[C@@H]2[C@@H](CCO)O[C@]3(C(=O)N(Cc4ccccc4)c4ccc(N5CCCCC5=O)cc43)[C@H]2C)cc1`, the composite z-score in [1] is -0.389; in assay [2], 0.942; in assay [3], 0.0026; in [4], 0.711; in [5] it was 1.06; in assay [6] it was 0.965. In addition, the composite z-score in assay [7] was 1.15; in assay [9], 0.566; in assay [10], -0.0645; in assay [11], 1.56; in assay [15], 2.06; in assay [17], -0.0151. Further, the composite z-score in assay [18] is 0.901; in assay [19] it was 1.11; in assay [20], -0.0828. For the same molecule, the z-score in [8] is -4.38 (inactive); in [12], 3.43 (inactive); in assay [13], -0.536 (inactive); in [14] it was 4.86 (inactive); in assay [16] it was 2.63 (inactive).

Take `CCOC(=O)C1=CC[C@@H](c2ccccc2)N(S(=O)(=O)c2ccc(C)cc2)[C@H]1C=C(C)C`: the composite z-score was -0.259 in [1]; 0.644 in assay [2]; 0.119 in assay [3]; 0.831 in assay [4]; 1.46 in [5]; 0.944 in assay [6]. Also, the composite z-score was 0.957 in assay [7]; 1.58 in assay [9]; -0.199 in assay [10]; 1.54 in assay [11]; 3.22 in assay [15]; 0.0704 in assay [17]. Besides, the composite z-score came out at 0.793 in assay [18], 1.06 in [19] and 0.101 in assay [20]. For the same molecule, the z-score in assay [8] is -2.39 (inactive); in [12], 0.465 (inactive); in assay [13], 2.76 (inactive); in [14], 4 (inactive); in assay [16] it was 0.322 (inactive).

`N#Cc1ccc(NN2C(C(O)c3ccco3)C=CC3C(=O)N(c4ccccc4)C(=O)C32)cc1` (stereo not given): the composite z-score in [1] is 0.188; in assay [2] it was -0.0615; in assay [3], -0.0133; in assay [4] it was 0.758; in assay [5], 0.54; in [6], 0.989. In addition, the composite z-score in [7] is 0.754; in assay [9] it was 0.39; in assay [10] it was -0.249; in [11], 0.327; in assay [15], 2.41; in assay [17] it was 0.0815. Moreover, the composite z-score in [18] was -0.0593; in assay [19], 0.591; in assay [20], -0.0411. For the same molecule, the z-score is 0.768 (inactive) in assay [8]; 0.0011 (inactive) in [12]; 0.376 (inactive) in assay [13]; 1.7 (inactive) in assay [14]; -3.5 (inactive) in assay [16].

As for `C[N+](C)(C)CCCCCCNC(=O)[C@@H]1C[C@@H]2C(=O)NCC(=O)N2[C@@H]1c1ccc(O)cc1`, the composite z-score in [1] was -0.416; in assay [2] it was 1.27; in assay [3], -0.116; in assay [4], 0.391; in [5], -0.149; in [6], 1.51. In addition, the composite z-score was 1.43 in [7]; 0.0022 in assay [9]; -0.0088 in [10]; 1.53 in assay [11]; 2.39 in assay [15]; -0.0942 in assay [17]. Also, the composite z-score in assay [18] is 1.53; in [19], 1.06; in assay [20], -0.141. Moreover, the z-score in [8] was 2.8 (inactive); in assay [12], 0.302 (inactive); in assay [13], 0.274 (inactive); in [14] it was -0.0145 (inactive); in [16], -0.239 (inactive).

Take `NCCCCCCNC(=O)[C@H]1C[C@H]2C(=O)N3CCC[C@H]3C(=O)N2[C@H]1c1ccc(O)cc1`: the composite z-score in assay [1] was 0.185; in [2], 0.533; in assay [3], -0.029; in assay [4] it was 0.176; in assay [5], -0.45; in [6] it was 1.23. The composite z-score is 1.22 in assay [7]; 0.0744 in assay [9]; -0.184 in assay [10]; 1.29 in [11]; 0.991 in assay [15]; -0.179 in assay [17]. Moreover, the results for the composite z-score in assay [18], in [19] and in assay [20] were 1.41, 0.419 and 0.0053, respectively. Further, the z-score in [8] was -0.415 (inactive); in [12], -0.777 (inactive); in [13] it was -1.25 (inactive); in [14], -0.28 (inactive); in [16] it was 0.181 (inactive).

As for `O=C1NC(=O)C2C1C=CC(C(O)c1ccc(-c3ccccc3)s1)N2Nc1ccccn1` (stereo not given), the composite z-score in assay [1] is 0.536; in [2], 0.259; in assay [3], -0.0605; in assay [4], 0.444; in assay [5], 1.31; in assay [6] it was 1.27. For the same molecule, the composite z-score in assay [7] was 0.988; in assay [9] it was 0.781; in assay [10] it was -0.191; in assay [11], 0.189; in [15] it was 1.76; in assay [17] it was 0.129. In addition, the composite z-score in assay [18] is -0.0414; in assay [19], 0.418; in assay [20] it was -0.0085. Further, the z-score is 0.703 (inactive) in assay [8]; -0.3 (inactive) in [12]; 1.01 (inactive) in [13]; 0.499 (inactive) in assay [14]; 0.0076 (inactive) in assay [16].

For the molecule `C=C(CCCC)/C(=C/C[C@H](OC(=O)c1ccncc1)c1ccc(CO)o1)c1cc(C(=O)OC)ccc1OC`, the composite z-score in assay [1] was -0.293; in [2] it was 1.83; in assay [3], -0.116; in assay [4], 0.418; in assay [5] it was 0.822; in assay [6] it was 1.01. Also, the composite z-score in assay [7] came to 1.26; in [9], 0.381; in assay [10], 0.0722; in [11] it was 1.56; in assay [15] it was 2.12; in [17], 0.0123. In addition, the composite z-score in assay [18] was 1; in assay [19], 1.13; in assay [20] it was -0.0056. For the same molecule, the z-score in assay [8] was -0.906 (inactive); in assay [12], -0.0643 (inactive); in assay [13], -1.65 (inactive); in assay [14] it was -0.57 (inactive); in assay [16], 0.171 (inactive).

`O=C1c2ccccc2[C@](Cc2ccccc2I)(C(=O)NC2CC2)[C@H](c2ccc(CO)cc2)N1Cc1ccccc1Cl`: the composite z-score in [1] is 0.558; in [2], 0.478; in assay [3], 0.221; in [4] it was 0.487; in assay [5], 1.23; in assay [6] it was 1.36. For the same molecule, the composite z-score was 1.27 in [7]; 0.496 in [9]; -0.105 in assay [10]; 1.36 in assay [11]; 1.91 in assay [15]; 0.349 in assay [17]. Moreover, the composite z-score worked out at 1.53 in [18], 0.856 in [19] and 0.178 in [20]. Besides, the z-score is -2.71 (inactive) in assay [8]; 0.07 (inactive) in [12]; 0.376 (inactive) in [13]; 1.57 (inactive) in assay [14]; -1.02 (inactive) in assay [16].

For `CCCC[C@H]1OB(O)C[C@H]2C1=C(COc1ccccc1)Cn1c(=O)n(-c3ccccc3)c(=O)n12`, the composite z-score is -0.211 in assay [1]; 0.556 in assay [2]; -0.145 in [3]; 0.279 in [4]; 0.403 in assay [5]; 1.01 in assay [6]. In addition, the composite z-score in assay [7] was 0.77; in assay [9], 0.415; in [10], -0.164; in assay [11], 0.905; in assay [15], 2.24; in assay [17], -0.116. Besides, the composite z-score in assay [18] is 0.836; in assay [19] it was 0.733; in [20], -0.0947. The z-score in [8] is -0.971 (inactive); in [12], 0.54 (inactive); in assay [13], -4.94 (inactive); in assay [14] it was 0.59 (inactive); in [16], -0.298 (inactive).
